Most compounds without a hit are left out; they make up all but 5.8% or so of the library.
MCF10A rerep = induces DNA re-replication in MCF 10a normal breast cells | MCF 10A DNA re-replication, Hoechst nuclear intensity, 48 h | Potency, µM (top dose mostly 46.1 µM), for the others: at the highest dose activity, positive = re-replication, hits mostly activators | 350,000 compounds, 2.9% hits | AID 624296; also: % of control where 0% means no effect; nearly all actives have a fitted effect of over 50% in size
SW480 rerep = inducers of DNA re-replication in SW480 colon cancer cells. SW480 DNA re-replication, Hoechst DNA content imaging, 48 h. 340,000 compounds, 1.8% hits. AID 624297. Potency, µM (top dose mostly 46.1 µM), without a hit: top-dose re-replication activation, hits mostly activators; also: % of control where 0% means no effect; nearly all actives have a fitted effect of over 55% in size
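250 cells/well; 23 nL cpd via pin tool; 48 hr, 37 C, 5% CO2; Hoechst 40 min; imager read of total nuclear intensity, ex 405/em 500-530 nm.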
12-LOX inh = blocks human arachidonate 12S-lipoxygenase; P18054; purified 12hLO, xylenol orange hydroperoxide absorbance; Potency, µM (series often up to 108 µM), without a hit: top-dose activity change, negative = inhibition, most hits filed as inhibitors; 580,000 compounds, 1.1% hits; AID 1671190; also: % is scaled to controls: 0 for no effect and ±100 for the full control effect
Target sequence (P18054 whole entry, looked up): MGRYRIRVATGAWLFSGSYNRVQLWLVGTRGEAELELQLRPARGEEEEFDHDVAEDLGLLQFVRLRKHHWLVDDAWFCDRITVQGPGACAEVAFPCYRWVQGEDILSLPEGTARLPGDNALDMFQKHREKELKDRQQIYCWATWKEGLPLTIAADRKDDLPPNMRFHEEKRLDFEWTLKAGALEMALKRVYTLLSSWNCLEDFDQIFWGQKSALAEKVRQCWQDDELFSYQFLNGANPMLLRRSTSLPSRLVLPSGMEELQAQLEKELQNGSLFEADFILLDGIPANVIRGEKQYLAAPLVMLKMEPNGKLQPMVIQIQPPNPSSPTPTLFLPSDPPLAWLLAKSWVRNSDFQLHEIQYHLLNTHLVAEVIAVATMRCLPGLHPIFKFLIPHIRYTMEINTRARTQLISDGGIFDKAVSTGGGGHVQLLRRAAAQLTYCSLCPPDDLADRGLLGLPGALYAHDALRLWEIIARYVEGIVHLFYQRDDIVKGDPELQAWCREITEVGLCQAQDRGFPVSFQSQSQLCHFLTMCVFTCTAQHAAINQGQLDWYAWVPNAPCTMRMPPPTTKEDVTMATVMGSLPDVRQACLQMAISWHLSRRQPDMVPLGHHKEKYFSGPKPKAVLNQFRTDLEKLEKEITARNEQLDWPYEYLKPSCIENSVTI
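Hydroperoxide product was detected by ferrous iron/xylenol orange as the 573 to 405 nm absorbance ratio. Arachidonic acid at 40 uM (final) was turned over for 30 min at room temperature by 150 nM human 12hLO, pH 7.0 Hepes buffer, after 15 min compound preincubation.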
KB-3-1 tox = kills parental KB-3-1 adenocarcinoma cells. KB-3-1 viability, CellTiter-Glo ATP luminescence, 72 h. AID 1347075. 400,000 compounds, 1.4% hits. Potency, µM (titrated, usually from 46.1 µM), actives largely listed as cytotoxic; also: % is scaled to controls: 0 for no effect and ±100 for the full control effect; nearly all actives have a fitted effect of over 60% in size
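Luminescent ATP read-out (CellTiter-Glo) measures survival of drug-naive KB-3-1 cells after 72 h compound exposure at 37 °C. Titration series was screened from lowest to highest concentration, with DMSO vehicle plates as background controls.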
PINK1 expr mod = changes PINK1 expression; PINK1 immunofluorescence, high-content cytometry, 24 h; Potency, µM (highest dose often 76.6 µM), for inactives: at the highest dose activation (PINK1 increase), usual class: activators; 410,000 compounds, 0.2% hits; active = well fitted activation curve with a large enough effect; inconclusive = small, poorly fitted or top-dose-only effect; cell line not stated here; also: % of control where 0% means no effect; nearly all actives have a fitted effect of over 65% in size
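Stable cell line treated 24 h with compounds at 5 concentrations (CCCP controls), then fixed and immunostained for PINK1 plus nuclear and cell stains; PINK1 immunofluorescence quantified by laser-scanning microplate cytometry.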
KB-V1 cytotox = KB-V1 MDR subline cytotoxicity; Potency, µM (titrated, usually from 46.1 µM), actives largely listed as cytotoxic; 400,000 compounds, 3.4% hits; KB-V1 MDR cells viability, CellTiter-Glo, 72 h; also: % is scaled to controls: 0 for no effect and ±100 for the full control effect; nearly all actives have a fitted effect of over 60% in size
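KB-V1 cells (P-gp-expressing MDR subline of KB-3-1) in phenol-red-free DMEM with 10% FBS were exposed to library compounds over a concentration series for 72 h at 37 degrees C. Viability read by CellTiter-Glo luminescence; concentration-effect curves fitted after normalization.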
Starred values were filed as active, the others as inactive; i = inactive; ? = inconclusive; nt = no result given; ! = a repeat was not active; [ ] = remark or other dose. Unless noted, calls follow the shape of the dose curve; as a rule, active = well fitted curve in the direction sought with a large enough effect; inconclusive = small, poorly fitted or top-dose-only effect, or another doubt; inactive = no such curve, though single readings can be large; an effect the other way counts as inactive or inconclusive. Potency is read from the fitted curve at half-maximal effect.

SMILES | MCF10A rerep | SW480 rerep | 12-LOX inh | KB-3-1 tox | PINK1 expr mod | KB-V1 cytotox
CCCCSc1nnc(COc2ccc(Cl)cc2)n1C | nt | nt | -8.7% | nt | nt | nt
Cc1ccc(S[C@@H](CCN2CC[C@H](O)CCC2=O)c2ccccc2)cc1 | ? | -1.9% | 35.5µM* | i | -0.1% | i
O=C(Cc1c(F)cccc1Cl)Nc1ccon1 | -0.7% | 1.3% | 25.7% | i | 7.94µM* | i
Cc1cc(C)c2[nH]c(=S)cc(C)c2c1 | -3.3% | -3.7% | 6.31µM*! | i | 4.1% | i
N#Cc1ccc(O[C@@H]2CCOC[C@H]2NC(=O)C2(N3CCCC3)CCCC2)cc1 | nt | nt | 45.2% | nt | nt | nt
O=C(CSc1nc2ccccc2o1)NCC1CCCCC1 | nt | nt | -26.7% | nt | nt | nt
C/C=C\C=C\C(=O)Nc1cccc(C2=NOC3(C2)C[C@@H](C(N)=O)N(C(=O)C(c2ccccc2)c2ccccc2)C3)c1 (stereo partly specified) | ? | 0.4% | 8.91µM* | ? | 0.8% | ?
CC(NC(=O)NCCNc1cnccn1)c1ccc(C#N)cc1 (stereo unspecified) | nt | nt | -29.1% | nt | nt | nt
Cc1cc(Cl)c(NC(=O)c2cccc(NC(=O)C(C)(C)C)c2)c2cccnc12 | nt | nt | -28.2% | nt | nt | nt
COc1ccc(NC(=O)CCN(c2ccc(OC)cc2)S(=O)(=O)c2ccc(C)c(C)c2)cc1 | 8.6% | 7.7% | 292.7% | i | -0.7% | 8.2µM*
N#Cc1cc2nc(O)c(O)nc2cc1[N+](=O)[O-] | -3.7% | 8.3% | ? | i | 0.0% | i
CC(=O)N/C(=C/c1cccnc1)C(=O)O | nt | nt | 1.9% | nt | nt | nt
NC(=O)c1ccc(NC(=O)c2ccccc2CSc2nc3ccccc3o2)cc1 | nt | nt | -8.8% | nt | nt | nt
COc1ccc(S(=O)(=O)N(CC(=O)Nc2ccc(C)cc2)c2ccc(C)cc2)cc1OC | nt | nt | 0.0% | i | -1.5% | ?
Cc1cc(C(F)(F)F)nn1CC(=O)NNC(=S)Nc1ccc(Cl)cc1 | -20.8% | -3.2% | -16.0% | i | 6.8%[38.3 µM] | ?
CC(=O)c1ccc(OCc2cccc(C(N)=O)c2)cc1 | nt | nt | 4.2% | nt | nt | nt
COc1cccc(/C=N/NC(N)=S)c1OCc1cccc(Cl)c1 | ? | 9.9% | 35.5µM* | i | 1.3% | ?
[2H]c1c([2H])c([2H])c(C(=O)c2sc(N3CCCCCC3)nc2-c2ccccc2)c([2H])c1[2H] | 9.2µM* | 0.6% | 0.0% | ? | 2.6% | i
Cc1cc(C(=O)CCl)c(C)n1-c1cccc([N+](=O)[O-])c1 | ? | ? | ? | 16.4µM* | -3.9% | 23.1µM*
Cc1ccccc1-n1c(SCCOc2ccccc2Cl)nnc1-c1ccc(C(C)(C)C)cc1 | nt | nt | -12.9% | nt | nt | nt
COc1cccc(-c2ccc(-c3noc(-c4ccccc4OC)n3)c(OC)n2)c1 | nt | nt | 36.1% | nt | nt | nt
CCCCN(C)C(=O)c1csc(N2CCN(c3ccccc3)CC2)n1 | nt | nt | 10.4% | nt | nt | nt
CCOc1ccccc1C1CC(=O)Nc2cc(C)c(C)cc21 (stereo unspecified) | ? | 18.4µM* | -10.2% | ? | 4.3% | 8.2µM*
Fc1ccc(C2c3cccn3CCN2C(=S)Nc2cccc(Br)c2)cc1 (stereo unspecified) | 23.1µM* | -0.9% | ? | ? | ? | ?
Cc1noc(-c2ccc(OCc3ccccc3F)cc2O)c1-c1ccccc1 | nt | nt | 5.7% | nt | nt | nt
SMILES | MCF10A rerep | SW480 rerep | 12-LOX inh | KB-3-1 tox | PINK1 expr mod | KB-V1 cytotox
O=C(/C=C/c1cn(-c2ccccc2)nc1-c1cccnc1)c1ccco1 | ? | ? | 9.3% | ? | -0.8% | 20.6µM*
Cc1cccc(-n2c(N)c(C(=O)NCCN3CCOCC3)c3nc4ccccc4nc32)c1 | 20.6µM* | ? | 0.0% | i | 3.5% | i
CC(C)NC(=O)C(=O)N1CCN(c2ccnc3c(F)ccc(F)c23)CC1 | nt | nt | -1.1% | nt | nt | nt
O=C1C(Cl)=C(NCCCO)C(=O)c2ccccc21 | ? | ? | 0.0% | 23.1µM* | -1.1% | i
CCOC(=O)c1c(C)c(C(=O)N(C)C2CCCCC2)c(C)n1C | -0.9% | -4.1% | 6.5% | i | 0.3%[38.3 µM] | 14.6µM*
CCc1ccc(NC(=O)c2c(C(=O)Nc3ccccc3)sc3nc(C)cc(=O)n23)cc1 | 18.4µM* | -37.2% | -5.3% | i | -0.3% | i
COc1ccc(S[C@@H](CCN2CC[C@H](C)CCC2=O)c2ccccc2)cc1 | 18.4µM* | -2.0% | -10.6% | i | 13.5% | ?
CC(/C=C/c1ccco1)=N\NC(=O)C(O)c1ccccc1 (stereo unspecified) | 23.1µM* | 0.2% | 3.4% | i | 2.9% | i
Cc1nc2ncccn2c1-c1csc(Nc2ccc(N(C)C)cc2)n1 | ? | ? | ? | 0.0116µM* | 2.3% | ?
CCOc1cc(C2CC(=O)Nc3cc4c(cc32)OCCO4)ccc1O (stereo unspecified) | nt | nt | -13.8% | nt | 2.0% | nt
COc1ccc(CC(=O)N2CCC(CCC(=O)Nc3ccccc3)CC2)cc1 | 23.1µM* | 21.0% | 1.6% | nt | 0.0% | nt
CC1=NN(c2ccccc2)C(=O)/C1=C/N(C)C | -1.0% | 3.6% | -14.6% | i | 1.4% | i
CCc1ccc(C(=O)N(Cc2ccccn2)C2CC2)s1 | nt | nt | 32.7% | nt | nt | nt
COC(=O)c1ccc(Oc2nc(Nc3ccccc3)nc(N(C)C)n2)cc1 | ? | 13.2% | -0.1% | i | 4.0% | 14.6µM*
COc1ccc(CCN2C(=O)CC(C(N)=O)SC2=Nc2ccccc2)cc1OC (stereo unspecified) | 3.9% | -1.8% | 4.5%[57.4 µM] | i | -1.0% | 20.6µM*
CCOc1ccc(NC(=O)c2c(NCc3cccnc3)sc3c2CCC(C)C3)cc1 (stereo unspecified) | nt | nt | 39.8µM* | nt | 0.6% | nt
O=C(CC(c1ccc(F)cc1)c1cn(Cc2ccccc2)c2ccc([N+](=O)[O-])cc12)N1CCOCC1 (stereo unspecified) | nt | nt | 13.0% | nt | nt | nt
CCC(CC)NC(=O)c1cccc(F)c1 | nt | nt | 34.7% | nt | nt | nt
C=CCn1c(SCCO)nc2c1c(=O)n(C)c(=O)n2C | nt | nt | -19.5% | nt | nt | nt
CC(=O)N1CCN(c2ccc(NC(=O)c3ccc([N+](=O)[O-])cc3Cl)cc2)CC1 | 4.0% | -0.8% | ? | i | -0.4% | i
CN1CCN(c2ccccc2NC(=O)c2ccc(-c3ccc(Br)cc3)o2)CC1 | 4.11µM* | 8.2µM* | nt | ? | 2.3% | ?
O=C(Nc1ccc2oc(Cc3ccc(Cl)cc3)nc2c1)c1cccnc1 | ? | 16.4µM* | ? | i | nt | ?
CCCNC(=O)C1CCN(S(=O)(=O)c2c(C)noc2/C=C\c2ccc(OC)cc2)CC1 | 35.7% | 19.6% | 8.9% | i | 3.6% | i
N/C(=N/OC(=O)c1ccccc1Cl)c1ncc([N+](=O)[O-])s1 | ? | ? | ? | 23.1µM* | -1.1% | ?

From PubChem
